{"source": "PubChem BioAssay (EPA / NIEHS)", "note": "Activity calls are given as the source filed them. Rule for the calls: active = hit-call score of the fitted dose curve at least 0.9, where 1 is the maximum; inactive = score below 0.9."}
{"read-out": "Cytochrome P450 7A1 (Homo sapiens) (UniProt P22680)", "test": "LTEA_HepaRG_CYP7A1: Life Technologies and Expression Analysis (LTEA) Assay for Cytochrome P450 7A1 (CYP7A1) using HepaRG (AID 2283496)", "settings": "mRNA level, 48 h; actives raise or lower the signal", "method": "LTEA_HepaRG is a cell based, multiplexed-readout assay that uses HepaRG, a human liver cell line, with measurements taken at 48 hours after chemical dosing on a 96-well plate.LTEA_HepaRG_CYP7A1 is one of 102 assay component(s) measured in the LTEA HepaRG cell culture assay. It is a marker of NR mediated metabolism.Data from the assay component LTEA_HepaRG_CYP7A1 was analyzed into 1 endpoint. This assay endpoint, LTEA_HepaRG_CYP7A1, was analyzed with bidirectional fitting relative to DMSO as the negative control and baseline of activity. Using a type of inducible reporter, measures of mRNA induction for gain or loss-of-signal activity can be used to understand regulation of transcription factor activity. To generalize the intended target to other relatable targets, this assay endpoint is annotated to the cyp intended target family, where the subfamily is xenobiotic metabolism.\nA total of 1060 chemcials from the ToxCast library were tested in eight-point concentration-response experiments. Cell culture and cytotoxicity assays were conducted at Thermo Fisher Scientific's Custom Services facility (Madison, WI). A single lot of human HepaRG cells (Thermo Fisher Scientific, Frederick, MD) was used for the cell culture experiments. 96-well format collagen type I coated plates of human HepaRG cells were prepared using established methods. Briefly, cryopreserved HepaRG cells were thawed, plated at a density of approximately 100,000 cells/well in HepaRG Thaw, Plate, and General Purpose media (HPRG770, Thermo Fisher Scientific), and incubated for 48 hours. 0.5% DMSO was selected as vehicle control to balance the requisite need of DMSO in HepaRG cultures to maintain differentiation (for example, baseline metabolism, proportions of hepatocytes vs. cholangiocytes), while enabling further hepatic receptor pathway activation (for example, PXR and CAR) in response to chemical exposure. 48 hours after plating, the culture medium was replaced with HepaRG Serum-Free Incudtion Media. Cells were exposed to each test chemical in duplicate and maintained in CO2 incubators for another 48 hours. Chemical plates were thawed to room temperature and 200x concentrations of treatment groups were prepared. 8-point conentration-reponse curves were made with the highest exposure at 100 uM, followed by half-log dilutions, all in 0.5% DMSO. Each test plate contained variouse controls, induction positive controls (1mM phenobarbital), cytotoxicity positive controls ([…] aflatoxin B1), vehicle controls (0.5% DMSO), and total lysis controls (0.5% DMSO). Cell morphology images were taken using an Essen IncuCyte FLR automated microscope, with six 96-well plates imaged in about 24 minutes. Images were captured and exported and JPEG files. Spent culture media was transfered to black-well plates for the LDH assay, and remaining media was sorted at -80 C for later use. Cells were treated with RLT buffer and frozen until shipped for gene expression analysis. Total RNA was isolated from the cell suspension in 75 uL of Buffer RLT (Qiagen, Germantown, MD 20874) by Quintiles/Expression Analysis (Durham, NC) using a custom isolation procedure. Total RNA from each plate well was transferred to a preamplification plate. Fluidigm's 96.96 Dynamic ArrayTM (Fluidigm, Amsterdam, the Netherlands) technology was used for gene expression analyses by quantitative reverse transcription polymerase chain reaction (qRT-PCR, performed by Quintiles/Expression Analysis, Durham, NC)89. Standard TaqManTM Assays (Applied Biosystems/ThermoFisher Scientific, Foster City, CA) were used to assess the expression of 93 genes selected based on their selectivity and sensitivity to important hepatic receptors known to be modulated by environmental chemicals; importance in human hepatocyte functionality; and hepatotoxicity. […]"}
{"compound": "N#Cc1c[nH]cc1-c1cccc2c1OC(F)(F)O2", "AC50": "69.9 µM (active)"}
{"compound": "COP(=S)(OC)SCn1nnc2ccccc2c1=O", "outcome": "inactive"}
{"compound": "COC(=O)c1c(C(F)F)nc(C(F)(F)F)c(C2=NCCS2)c1CC(C)C", "outcome": "inactive"}
{"compound": "COC(=O)N(C(=O)N1CO[C@@]2(C(=O)OC)Cc3cc(Cl)ccc3C2=N1)c1ccc(OC(F)(F)F)cc1", "AC50": "31.8 µM (active)"}
{"compound": "COC(=O)NC(=S)Nc1ccccc1NC(=S)NC(=O)OC", "outcome": "inactive"}
{"compound": "Clc1nc(Cl)nc(Nc2ccccc2Cl)n1", "outcome": "inactive"}
{"compound": "CN/C(=N\\[N+](=O)[O-])NCc1cnc(Cl)s1", "AC50": "50 µM (active)"}
{"compound": "CNC(=O)Oc1cccc2ccccc12", "outcome": "inactive"}
{"compound": "COC(=O)NS(=O)(=O)c1ccc(N)cc1", "outcome": "inactive"}
{"compound": "CCCCC(C#N)(Cn1cncn1)c1ccc(Cl)cc1", "note": "(stereo not given)", "outcome": "inactive"}
{"compound": "CCCC(=NOCC)C1=C(O)CC(CC(C)SCC)CC1=O", "note": "(stereo not given)", "outcome": "inactive"}
{"compound": "CC1(C)C(C=C(Cl)Cl)C1C(=O)OC(C#N)c1cccc(Oc2ccccc2)c1", "note": "(stereo not given)", "AC50": "13.9 µM (active)"}
{"compound": "CCCCC(O)(Cn1cncn1)c1ccc(Cl)cc1Cl", "note": "(stereo not given)", "AC50": "89 µM (active)"}
{"compound": "C=CCOC(=O)C(C)(C)OC(=O)c1cc(-n2c(=O)cc(C(F)(F)F)n(C)c2=O)ccc1Cl", "outcome": "inactive"}
{"compound": "CC1(C)C(C(=O)OC(C#N)c2cccc(Oc3ccccc3)c2)C1(C)C", "note": "(stereo not given)", "outcome": "inactive"}
{"compound": "N#CN=C1SCCN1Cc1ccc(Cl)nc1", "outcome": "inactive"}
{"compound": "CCOP(=S)(OCC)Oc1nc(Cl)n(C(C)C)n1", "AC50": "2.01 µM (active)"}
{"compound": "O=C1C2CC=CCC2C(=O)N1SC(Cl)(Cl)Cl", "note": "(stereo not given)", "outcome": "inactive"}
{"compound": "OC(c1ccc(Cl)cc1)(c1ccc(Cl)cc1)C(Cl)(Cl)Cl", "AC50": "75.9 µM (active)"}
{"compound": "CNC(=O)N(C)c1nnc(C(C)(C)C)s1", "outcome": "inactive"}
{"compound": "CC(C)C1(C)N=C(c2ncccc2C(=O)O)NC1=O", "note": "(stereo not given)", "outcome": "inactive"}
{"compound": "CC(C)(C)C(=O)C(Oc1ccc(Cl)cc1)n1cncn1", "note": "(stereo not given)", "outcome": "inactive"}
{"compound": "COP(=O)(OC)O/C(C)=C/C(=O)N(C)C", "outcome": "inactive"}
{"compound": "CCN(CC)c1nc(C)cc(OP(=S)(OC)OC)n1", "outcome": "inactive"}
{"compound": "Clc1cccc(C(Cl)(Cl)Cl)n1", "outcome": "inactive"}
{"compound": "CC(C)N1C(=O)N(c2ccccc2)CSC1=NC(C)(C)C", "AC50": "70.4 µM (active)"}
{"compound": "COCc1cnc(C2=NC(C)(C(C)C)C(=O)N2)c(C(=O)O)c1", "note": "(stereo not given)", "outcome": "inactive"}
{"compound": "CCN(CC)C(=O)C(C)Oc1cccc2ccccc12", "note": "(stereo not given)", "AC50": "35.5 µM (active)"}
{"compound": "CCSC(=O)N1CCCCCC1", "outcome": "inactive"}
{"compound": "CC1(C)CCC(=Cc2ccc(Cl)cc2)C1(O)Cn1cncn1", "note": "(stereo not given)", "AC50": "4.96 µM (active)"}
{"compound": "COCC(C)N(C(=O)CCl)c1c(C)csc1C", "note": "(stereo not given)", "AC50": "29.5 µM (active)"}
{"compound": "CS(=O)(=O)c1ccc(C(=O)C2C(=O)CCCC2=O)c([N+](=O)[O-])c1", "outcome": "inactive"}
{"compound": "Cc1nc(N(C)C)nc(OC(=O)N(C)C)c1C", "outcome": "inactive"}
{"compound": "Cc1cnc(C2=NC(C)(C(C)C)C(=O)N2)c(C(=O)O)c1", "note": "(stereo not given)", "outcome": "inactive"}
{"compound": "CCCN(CC)CC1COC2(CCC(C(C)(C)C)CC2)O1", "note": "(stereo not given)", "outcome": "inactive"}
{"compound": "Cn1c(-c2ccccc2)cc(-c2ccccc2)[n+]1C", "AC50": "57.2 µM (active)"}
{"compound": "Nc1cnn(-c2ccccc2)c(=O)c1Cl", "outcome": "inactive"}
{"compound": "CC1(C)CON(Cc2ccccc2Cl)C1=O", "outcome": "inactive"}
{"compound": "O=C(O)c1c(Cl)ccc2cc(Cl)cnc12", "outcome": "inactive"}
{"compound": "COCC(=O)N(c1c(C)cccc1C)C(C)C(=O)OC", "note": "(stereo not given)", "outcome": "inactive"}
